From PubChem BioAssay AID1986 (Sanford-Burnham Center for Chemical Genomics, 2009)
“And” between values parts separate entries of the source, which are not always exact repeats. Equal values may be shown once. Among all 290,000 compounds or so, about 890 (0.31%) were called active. Rule as the data show it: active = inhibition mostly above about 52% (no sharp cut-off); inactive = mostly below about 76%. What follows is part of a selection rich in actives, with near analogues and random picks from the rest.

Test: inhibitors of HIV fusion peptide binding, primary screen, biochemical, uHTS, fluorescence dequenching (AID 1986)
Settings: cell-free peptide binding, 30 min, stronger effect = higher value

SMILES	inhibition (at 20 µM)	inhibition (measured here: repeat confirmation average inhibition, at 18.6 µM)
COc1cc(/C=C(\C#N)c2nc3ccccc3[nH]2)cc(Br)c1OCc1ccccc1	6.5% (inactive)	
O=C(CCl)Nc1ccc(N=Nc2ccccc2)cc1	-2.8% (inactive)	
CCCN1C(=O)/C(=C/c2c(NCCCOCC)nc3c(C)cccn3c2=O)SC1=S	8.4% (inactive)	
COc1ccccc1C(=O)Nc1ccc(C2=NNC(=O)CC2C)cc1 (configuration not stated)	1.5% (inactive)	
O=C(/C=C/c1c[nH]c2ccccc12)c1ccccc1	-2.9% (inactive)	
CCOC(=O)CC1C(=O)NCCN1c1nc2c(C)cccn2c(=O)c1/C=C1\SC(=S)N(C(C)CC)C1=O (configuration not stated)	137% (inactive)	
O=C(O)c1cc(-c2ccc(/C=C3/SC(=S)N(Cc4ccccc4)C3=O)o2)ccc1Cl	58.1% (active)	
O=C(Nc1sc2c(c1C(=O)O)CCC2)c1ccc(F)cc1	6.4% (inactive)	
CS(=O)(=O)C1=NSC2=NC(=O)/C(=C\c3cccn3-c3ccccc3Cl)C(=N)N21	78.5% (active)	
CCN(CC)c1ccc(NC(=O)COC(=O)/C=C/c2nc3ccccc3s2)cc1	-1.3% (inactive)	
CCN(CC)c1ccc(/C=C/c2nc3ccccc3s2)cc1	53% (active)	
Cc1c(NC(=O)c2cccs2)c(=O)n(-c2ccccc2)n1C	-1.2% (inactive)	
O=C(NN1C(=O)/C(=C/C=C/c2ccccc2)SC1=S)c1ccncc1	16.6% (inactive)	
Nc1ccc(Cc2ccc(N)c(O)c2)cc1O	52.4% (active)	
CCOC(=O)c1nc2sc3c(c2c(=O)[nH]1)CCCC3	0.4% (inactive) and 2.4% (inactive)	
O=C(OCc1cncs1)c1cccs1	0% (inactive)	
Cc1cccc(NC(=O)CN2C(=O)S/C(=C\c3ccc(-c4cccc(C(=O)O)c4C)o3)C2=O)c1	55.2% (active)	
CCOC(=O)COc1ccc(/C=C2/SC(=Nc3ccccc3)N(Cc3cccnc3)C2=O)cc1OC	-2.8% (inactive)	
Cc1cc(C)c2c(c1)NC(c1cc3c(cc1Br)OCO3)C1CC=CC21 (configuration not stated)	7.4% (inactive)	
CCS(=O)(=O)C1=NN2C(=N)/C(=C\c3ccc(OC(=O)c4ccco4)cc3)C(=O)N=C2S1	39.2% (inactive)	
Cc1cc(C)c(S(=O)(=O)/N=C2\C=C(NS(=O)(=O)c3ccccc3)C(=O)c3ccccc32)c(C)c1	68.3% (inactive)	42.3%
CCN1C(=O)c2cccc3c(S(=O)(=O)Nc4ccncc4)ccc1c23	3.5% (inactive)	
CCOc1ccc(N(C)C(=O)CCc2nnc3ccc(N4CCC5(CC4)OCCO5)nn23)cc1	0.1% (inactive)	
C=CCN=C1S/C(=C\c2ccc(N(C)C)cc2)C(=O)N1CC=C	2.1% (inactive)	
CC1CCN(S(=O)C23CC4CC(CC(C4)C2)C3)CC1 (configuration not stated)	1.3% (inactive)	
CN(Cc1nccn1C)C(=O)CC1C(=O)NCCN1Cc1ccc(F)cc1Cl (configuration not stated)	-0.5% (inactive)	
